Assay outcomes deposited in PubChem BioAssay by National Center for Advancing Translational Sciences (NCATS).
Pf growth 48h: inhibits P. falciparum growth in the first generation, 48 h | P. falciparum luciferase growth in erythrocytes, 48 h | Potency, µM (highest dose often 28.7 µM), most hits filed as inhibitors | 310,000 tested, 5.9% active | AID 504832
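Luciferase-expressing parasites in RBCs, 2% Hct / 0.1% parasitemia final; RPMI 1640 + 0.5% Albumax; 37 C, 5% CO2, one generation; luminescence read-out, lower signal = inhibition.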
FBPA Giardia inh: blocks Giardia fructose-bisphosphate aldolase activity; purified Giardia FBPA; AID 2451; Potency, µM (series often up to 59.6 µM), most hits filed as inhibitors; A8B2U2; 290,000 tested, 0.71% active; also: nearly all actives have a fitted effect of over 55% in size
Target sequence (A8B2U2 whole entry, looked up): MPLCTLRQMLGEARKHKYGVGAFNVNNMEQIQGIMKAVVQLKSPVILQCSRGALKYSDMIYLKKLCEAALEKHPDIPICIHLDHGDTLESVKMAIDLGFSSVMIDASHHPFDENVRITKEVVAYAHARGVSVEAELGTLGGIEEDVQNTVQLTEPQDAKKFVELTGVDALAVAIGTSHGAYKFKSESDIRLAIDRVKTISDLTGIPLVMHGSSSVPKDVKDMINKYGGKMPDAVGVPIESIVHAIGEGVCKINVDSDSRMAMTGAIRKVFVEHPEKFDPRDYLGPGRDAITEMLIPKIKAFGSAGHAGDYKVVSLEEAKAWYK
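Giardia FBPA (40 nM reagent) was preincubated 10 min at RT with compound (up to 57.5 uM final), then substrate plus GAPDH/TPI/NAD/arsenate coupling system with diaphorase/resazurin was added; resorufin fluorescence (525/598 nm) was read after 20 min.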
Cycloheximide cs: counter-screen for Shiga toxin inhibitors: cycloheximide protein synthesis inhibition; cell reporter, cycloheximide protein synthesis inhibition counterscreen; max response, %; 300,000 tested, 12% active; in the data active = max response mostly above about 13%, no sharp cut-off; inactive = mostly below about 14%; also: read at 38.3 µM for the half of the compounds with a filed dose
Pf growth 96h: P. falciparum growth inhibition at 96 hours | 320,000 tested, 6.9% active | Potency, µM (titrated, usually from 28.7 µM), actives largely listed as inhibitors | P. falciparum luciferase reporter growth, 96 h
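Cell-based qHTS: luciferase-tagged P. falciparum in erythrocytes (2% hematocrit, 0.05% parasitemia final) incubated with compounds for 96 hours, 37 C, 5% CO2; luciferase detection reagent then added and luminescence measured.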
Shiga toxin inh: Shiga toxin inhibition; Vero cells, Shiga toxin protein synthesis inhibition reporter; inhibition, % at 38.7 µM; 290,000 tested, 9.2% active; AID 2315; in the data active = inhibition mostly above about 28%, no sharp cut-off; inactive = mostly below about 43%
NS1 function inh: blocks influenza NS1 protein function. Potency, µM (series often up to 46.1 µM). 270,000 tested, 0.4% active; calls by dose curve; also: actives are rising curves; nearly all actives have a fitted effect of over 50% in size
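OD600 was taken as the measure of yeast growth restored by compound in an NS1-expressing S. cerevisiae strain. Cells had been washed out of glucose medium and diluted 1:100 into galactose -URA medium, pH 6.0.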
Each line names hits and unclear results; the compound was inactive in the other large screens. In the library only some 21% were active in any assay of this set; here they are far more common. Unless noted, calls follow the shape of the dose curve; as a rule, active = well fitted curve in the direction sought with a large enough effect; inconclusive = small, poorly fitted or top-dose-only effect, or another doubt; inactive = no such curve, though single readings can be large; an effect the other way counts as inactive or inconclusive.

CCOc1ccc(N(C(=O)c2cnsn2)C(C(=O)NC2CCCCC2)c2ccncc2)cc1 (stereo unspecified)	Pf growth 48h inconclusive, Pf growth 96h 1.2µM
COCCN=c1scc(C)n1/N=C/C1CC2C=CC1C2 (stereo unspecified)	Pf growth 48h inconclusive, Cycloheximide cs 13, Pf growth 96h inconclusive (no result: NS1 function inh)
Cc1ccc(NC(=O)C(=O)N2CCCC2)cc1Cl	Cycloheximide cs 39, Shiga toxin inh 116
COc1ccc(CCN(C)C(=O)c2cc(-c3ccccc3)nc3ccc(C)cc23)cc1OC	Shiga toxin inh 65.1 (no result: FBPA Giardia inh)
Cc1cnc(NC(=O)Nc2ccc(OCc3ccccc3)cc2)c(Br)c1	Cycloheximide cs 15.8
CC1=NN(C(=O)CCc2ccccc2)C(O)(c2ccncc2)C1 (stereo unspecified)	none (no result: NS1 function inh)
Cc1ccccc1CC(=O)N1CCN(C(=O)c2ccco2)CC1	Pf growth 96h inconclusive
CCOC(=O)C1=C(C)OC(N)=C(C#N)C1c1cc2ccccc2nc1N1CCCCC1 (stereo unspecified)	FBPA Giardia inh inconclusive, Pf growth 96h 1.3µM
O=C(Nc1ccccc1)N1CC[C@@]2(CCCN(C(=O)c3ccco3)C2)C1	none (no result: Pf growth 48h, Cycloheximide cs, Pf growth 96h, Shiga toxin inh, NS1 function inh)
COc1ccc(/C=N/NC(=S)Nc2ccccc2)cc1COc1ccccc1F	Pf growth 96h inconclusive
O=C(NCCN1CCCCC1)Nc1ccccc1Cl	none
Cc1ccc(CSc2nc3ccsc3c(=O)n2Cc2ccccn2)cc1	none
O=C(CO/N=C/c1ccccc1)N1c2ccccc2Oc2ccccc21	Pf growth 48h 12µM, Pf growth 96h inconclusive
Cc1cccc(-c2noc(CN(C(=O)c3c(-c4ccccc4Cl)noc3C)C(C)C)n2)c1	Pf growth 96h inconclusive (no result: Pf growth 48h)
O=C(Nc1nccs1)c1ccc(S(=O)(=O)N2CCOCC2)cc1	Cycloheximide cs 15
COc1ccc(C(=O)OCC(=O)c2ccc(CNC(C)=O)s2)cc1	Pf growth 96h inconclusive (no result: FBPA Giardia inh, Cycloheximide cs, Shiga toxin inh, NS1 function inh)
COc1ccc(OC)c2[nH]c(=O)c(CCNC(=O)c3ccc(Br)o3)cc12	Pf growth 48h 12µM, FBPA Giardia inh inconclusive (no result: Pf growth 96h)
NS(=O)(=O)c1ccc(NC2=CC(=O)C(=O)c3ccccc32)cc1	Pf growth 48h inconclusive, FBPA Giardia inh 2.5µM, Pf growth 96h 10µM
O=C(N/N=C/c1ccncc1)c1ccccc1OCc1ccc(Br)cc1	Pf growth 96h 1.9µM
O=C(NCC(=O)N(Cc1ccccc1)C(C(=O)NC1CCCC1)c1cccnc1)c1ccco1 (stereo unspecified)	Pf growth 96h 16.5µM
CCOC(=O)NC(=O)/C(C#N)=N\Nc1ccc(Cl)cc1	Pf growth 96h inconclusive (no result: Pf growth 48h)
O=C(O)c1ccc2c(c1)C(=O)/C(=C\c1ccco1)C2=O	FBPA Giardia inh inconclusive, Pf growth 96h 12µM (no result: NS1 function inh)
COc1cc(OC)cc(C(=O)NCc2cccnc2)c1	none (no result: Pf growth 96h)
O=c1c2[nH]c3cccc(Cl)c3c2ncn1CCN1CCCCC1	none
CCC(CC)c1nnc(NC(=O)c2ccc3c(c2)OCO3)s1	Cycloheximide cs 19, Shiga toxin inh 62
COc1cc2c(cc1OC)C1O[C@](c3ccsc3)(C2)Oc2cc(-c3ccccc3)oc(=O)c21	Pf growth 48h inconclusive, Pf growth 96h 1.5µM
CC1CCN(C(=O)/C=C/c2ccc(C(C)(C)C)cc2)CC1	Cycloheximide cs 39.1, Shiga toxin inh 21.0
CNC(=O)[C@]1(C(F)(F)F)C[C@H](CCC2CCCCC2)CCCO1	none (no result: Pf growth 48h, Pf growth 96h, NS1 function inh)
CC(=O)Nc1cc2nc(C)n(Cc3ccccc3)c2nc1C	Pf growth 96h inconclusive (no result: Pf growth 48h)
CCCCC(c1nnnn1CC1CCCO1)N1CCN(c2nc3ccccc3s2)CC1 (stereo unspecified)	Pf growth 48h 13.1µM
CCN(CC)CCCNC(=O)c1ccccc1NC(=O)C1=CSCCO1	none (no result: FBPA Giardia inh)
CCOc1ccc(OCCC(=O)N(CCCOC)c2c(N)n(Cc3ccccc3)c(=O)[nH]c2=O)cc1	Pf growth 48h inconclusive (no result: FBPA Giardia inh, Cycloheximide cs, Shiga toxin inh, NS1 function inh)
